The subject of experiment [1] is CRL-7250. The experiment in a line: Cytotoxic Profiling of Annotated Libraries Using Quantitative High-Throughput Screening (AID 1296008). The following applies: Five cell lines viability, CellTiter-Glo ATP luminescence, 48-72 h; max response: active compounds read low. A digest of the protocol:
(§1)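 Cytotoxicity was measured as CellTiter-Glo ATP luminescence, read after 10 min at room temperature. Compound treatment of the cells lasted 48 or 72 hr at 37 degrees Celsius in a qHTS format.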
A general note: In ATP-based viability assays light output follows the ATP content of the culture.

Experiment [2] concerns HaCat. Described as above. The settings on record: Five cell lines viability, CellTiter-Glo ATP luminescence, 48-72 h; max response: active compounds read low. A digest of the protocol:
as §1

For experiment [3], the system named is NIH3T3. The description is as above. The settings on record: Five cell lines viability, CellTiter-Glo ATP luminescence, 48-72 h; max response: active compounds read low. A digest of the protocol: as §1
Experiment [4] relates to MCC-13. Nature of the experiment: qHTS assay to identify novel small-molecules to repurpose for Merkel cell carcinoma treatment (AID 1296009). The settings on record: MCC and control cell lines, CellTiter-Glo viability, 72 h; series mostly up to 46 µM. The method, boiled down: (§2)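 Cell viability measured by CellTiter-Glo following 72 hr compound treatment at 37 degree celsius, with NPC and MIPE libraries tested in 8- and 11-point concentration series.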
Background: qHTS replaces the single test concentration by a dilution series.

For experiment [5], the system named is MCC-26. The experiment is described as above. The following applies: MCC and control cell lines, CellTiter-Glo viability, 72 h; series mostly up to 46 µM. The method, boiled down: as §2
Experiment [6] relates to KB-3-1. Nature of the experiment: Cytotoxic Profiling of Annotated Libraries Using Quantitative High-Throughput Screening (AID 1296008). The following applies: Five cell lines viability, CellTiter-Glo ATP luminescence, 48-72 h; max response: active compounds read low. A digest of the protocol: as §1
The subject of experiment [7] is HACAT. Nature of the experiment: qHTS assay to identify novel small-molecules to repurpose for Merkel cell carcinoma treatment (AID 1296009). The settings on record: MCC and control cell lines, CellTiter-Glo viability, 72 h; at 44.8 µM (top of the series) unless noted. The method, boiled down:
as §2

In experiment [8] the test system is MKL-1. Described as above. The settings on record: MCC and control cell lines, CellTiter-Glo viability, 72 h; series mostly up to 46 µM. A digest of the protocol: as §2
Experiment [9] concerns HEK293. Nature of the experiment: Cytotoxic Profiling of Annotated Libraries Using Quantitative High-Throughput Screening (AID 1296008). The following applies: Five cell lines viability, CellTiter-Glo ATP luminescence, 48-72 h; max response: active compounds read low. The method, boiled down:
as §1

“And” between values parts separate entries of the source, which are not always exact repeats. Equal entries are not always repeated. Records with an inconclusive call do not appear. Unmarked numbers belong to inactive results. The source made the active and inactive calls. The call rests on the fitted dose curve; in most records, active means well fitted inhibition curve with a large enough effect; inconclusive means small, poorly fitted or top-dose-only effect; inactive means flat fitted curve, though single readings scatter.
Further: nearly all actives have a fitted effect of over 60% in size.
On the % scale 0 is the no-effect control and ±100 the full control effect; potency means the concentration at half of the fitted maximal effect.

In the case of `CC(=O)Oc1ccc2c(c1)CC[C@@H]1[C@@H]2CC[C@]2(C)[C@@H](O)CC[C@@H]12`, the values for the max response in [1], in [2] and in experiment [3] were -2.1%, -1.57% and 2.78%, respectively. In addition, the Potency result in [4] and in [5] was “inactive” throughout.

Take `CC(=O)c1ccc2c(c1)N(CCCN1CCC(CCO)CC1)c1ccccc1S2`: the figures for the max response in [1] and in [6] were -7.11% and -5.25%, respectively. Further, the compound was classed as inactive in [2] and in experiment [7]. Also, the Potency result in experiment [4], in experiment [5] and in [8] was “inactive” throughout.

On to `COC1=CC(=O)C[C@@H](C)[C@]12Oc1c(Cl)c(OC)cc(OC)c1C2=O`, for which, in [1], the result was inactive. Further, the Potency in experiment [2] was 23.7 µM (active). In experiment [6], the max response is -57.5%. In addition, the Potency result in [4] and in experiment [5] was “inactive” in each case.

Take `C=C1C(=C/C=C2\CCC[C@]3(C)[C@@H]([C@H](C)/C=C/[C@@H](O)C4CC4)CC[C@@H]23)C[C@@H](O)C[C@@H]1O`: the result in [1], in experiment [2] and in experiment [7] was inactive. Also, the max response in experiment [6] is 29.7%; in experiment [3] it was -35.8%. Moreover, the Potency entry in experiment [4] and in experiment [5] was “inactive” each time.

In the case of `OC(CCN1CCCCC1)(c1ccccc1)c1ccccc1`, the compound was classed as inactive in [1], in [2] and in experiment [7]. The max response in experiment [6] is 16.8%; in experiment [3], 2.78%. Further, the Potency result in [4], in experiment [5] and in experiment [8] was “inactive” each time.

Take `O=C(OCC(O)CO)c1ccccc1Nc1ccnc2cc(Cl)ccc12` (stereo not drawn): the call in [1] was inactive. Also, the max response in experiment [2] was -6.51%; in [6], 1.57%. In addition, the Potency result in [4], in experiment [5] and in experiment [8] was “inactive” in each case.

On to `CC(=O)Oc1ccc(C(c2ccc(OC(C)=O)cc2)c2ccccn2)cc1`, for which the max response was -7.93% in experiment [1], -0.175% in experiment [2], -5.6% in [6] and -2.66% in experiment [3]. The Potency entry in experiment [4], in experiment [5] and in experiment [8] was “inactive” each time.

As for `C[n+]1c2cc(N)ccc2cc2ccc(N)cc21` (tested in a mixture with another compound), the Potency is 6.68 µM (active) in experiment [1]; 3.35 µM (active) in [9]; 11.9 µM (active) in experiment [4]; 15 µM (active) in experiment [5]; 2.99 µM (active) in experiment [8].

For `CC(=O)[C@H]1CC[C@H]2[C@@H]3C[C@H](C)C4=CC(=O)CC[C@]4(C)[C@H]3[C@@H](O)C[C@]12C`, the compound was classed as inactive in experiment [1] and in [3]. In addition, the max response in [2] was -3.2%; in experiment [6], 30.5%. In addition, the Potency entry in experiment [4], in experiment [5] and in [8] was “inactive” in each case.

`CN1CCC(=C2c3ccccc3Sc3ccccc32)CC1`: the max response was -1.99% in experiment [1], -16.3% in experiment [6] and -14.3% in experiment [3]. Moreover, the call in experiment [2] and in experiment [7] was inactive. Moreover, the Potency result in [4] and in experiment [5] was “inactive” throughout.

Regarding `COc1cccc2c1C(=O)c1c(O)c3c(c(O)c1C2=O)C[C@@](O)(C(C)=O)C[C@@H]3O[C@H]1C[C@H](N)[C@H](O)[C@H](C)O1`, the Potency in [1] is 0.075 µM (active); in experiment [9], 0.0473 µM (active); in experiment [3] it was 133 nM (active); in [4], 1.06 µM (active); in [5], 0.944 µM (active); in experiment [8] it was 0.0237 µM (active).

For the compound `C[C@@H]1C[C@H]2[C@@H]3CCC4=CC(=O)C=C[C@]4(C)[C@@]3(F)[C@@H](O)C[C@]2(C)[C@H]1C(=O)CO`, the max response was -8.13% in experiment [1], -8.02% in experiment [2], 11.3% in experiment [6] and -2.44% in experiment [3]. Besides, the Potency result in [4], in [5] and in experiment [8] was “inactive” in each case.

For `c1ccc(CNCCNCc2ccccc2)cc1`, the results for the max response in experiment [1] and in [6] were -8.49% and -3.68%, respectively. The compound was classed as inactive in experiment [2] and in [7]. The Potency result in experiment [4], in experiment [5] and in experiment [8] was “inactive” in each case.

On to `CC1(C)O[C@@H]2C[C@H]3[C@@H]4C[C@H](F)C5=CC(=O)C=C[C@]5(C)[C@H]4[C@@H](O)C[C@]3(C)[C@]2(C(=O)CO)O1`, for which the max response in experiment [1] was -27.4%; in experiment [9], -23.8%; in [3], -4.68%. Besides, the Potency entry in experiment [4], in [5] and in [8] was “inactive” each time.

On to `C/C=C(/C(=C/C)c1ccc(O)cc1)c1ccc(O)cc1`, for which the figures for the max response in [1], in experiment [2] and in experiment [6] were 1.03%, -0.716% and -11.5%, respectively. The Potency result in experiment [4], in experiment [5] and in experiment [8] was “inactive” each time.

With `C=C1C[C@H]2[C@@H]3C=C(C)C4=CC(=O)CC[C@]4(C)[C@H]3CC[C@]2(C)[C@@]1(OC(C)=O)C(C)=O`, the max response in experiment [1] was 1.09%; in [2] it was -2.22%; in experiment [6], 17.3%; in experiment [3] it was -3.66%. Also, the Potency result in [4], in experiment [5] and in experiment [8] was “inactive” each time.

Consider `c1ccc(OCc2ccc(CCCN3CCOCC3)cc2)cc1`, for which the max response was -18% in [1], 1.82% in experiment [2] and 2.12% in experiment [6]. For the same compound, the Potency result in experiment [4], in experiment [5] and in [8] was “inactive” in each case.

With `CCOc1ccc2nc3cc(N)ccc3c(N)c2c1`, the results for the Potency in [1] and in experiment [8] were 11.9 µM (active) and 5.96 µM (active), respectively. Moreover, the max response in [2] was -2.56%; in experiment [6] it was -2.82%. Moreover, in experiment [5], the Potency result was “inactive”.

`CN(C)CC/C=C1\c2ccccc2Sc2ccc(Cl)cc21`: the results for the max response in experiment [1], in experiment [6] and in experiment [3] were -3.17%, -2.56% and -4.42%, respectively. Further, the call in experiment [2] and in [7] was inactive. The Potency entry in experiment [4] and in experiment [5] was “inactive” in each case.

With `CCN(CCCc1ccccc1)CCCc1ccccc1`, the compound was classed as inactive in experiment [1]. Further, the results for the max response in experiment [2] and in [6] were 0.9% and -18.5%, respectively. In addition, the Potency entry in experiment [4], in experiment [5] and in [8] was “inactive” throughout.

Turning to `CCCCCC=CCC=CCCCCCCCC(=O)OCC`, the max response was -11.8% in [1] and -4.13% in experiment [6]. Moreover, the compound was called inactive in experiment [2], in [3] and in experiment [7]. The Potency entry in experiment [4] and in [5] was “inactive” in each case.

With `C[C@@H]1C[C@H]2[C@@H]3C[C@H](F)C4=CC(=O)C(Cl)=C[C@]4(C)[C@@]3(F)[C@@H](O)C[C@]2(C)[C@@]1(O)C(=O)CO`, the max response in experiment [2] is 2.77%; in [6], 11.7%; in experiment [3] it was -7.22%. The Potency entry in experiment [4], in [5] and in experiment [8] was “inactive” each time.

As for `C#C[C@]1(O)CC[C@H]2[C@@H]3CCc4cc(OC5CCCC5)ccc4[C@H]3CC[C@@]21C`, the results for the max response in [1] and in experiment [6] were 0.636% and -14.7%, respectively. In addition, the Potency result in experiment [4] and in experiment [5] was “inactive” each time.

As to `COc1cc(/C=C/C(=O)O[C@H]2CC[C@]34C[C@]35CC[C@]3(C)[C@@H]([C@H](C)CCC=C(C)C)CC[C@@]3(C)[C@@H]5CC[C@H]4C2(C)C)ccc1O`, the max response was 2.65% in experiment [9]; 0.76% and -6.22% in experiment [6]; 0.391% in experiment [3]. For the same compound, the compound was called inactive in experiment [2] and in experiment [7]. Also, the Potency entry in experiment [4], in experiment [5] and in experiment [8] was “inactive” each time.

Turning to `CCCCCCCCCCCCCCCC[N+](C)(C)CCN(Cc1ccc(OC)cc1)c1ncccn1`, the Potency in [9] is 9.44 µM (active); in [8], 5.96 µM (active). The max response in [6] was -4.99%.

In the case of `C[C@]12CCC(=O)C=C1[C@@H]1C[C@@H]1[C@H]1[C@@H]3[C@@H]4C[C@@H]4[C@@]4(CCC(=O)O4)[C@@]3(C)CC[C@@H]12`, the outcome in [1] was inactive. Further, the values for the max response in [2] and in [3] were -9.08% and -5.26%, respectively. The Potency result in [4], in experiment [5] and in experiment [8] was “inactive” each time.

As for `C[C@]12CC[C@H]3[C@@H](CCC4=CC(=O)CC[C@@]43C)[C@@H]1CC[C@@H]2C(=O)CO`, the values for the max response in experiment [1], in [6] and in experiment [3] were -11.9%, -3.06% and -2.44%, respectively. Moreover, the Potency entry in [4], in experiment [5] and in experiment [8] was “inactive” throughout.

Regarding `CC(=O)OCC(=O)[C@@]1(OC(C)=O)[C@@H](C)C[C@H]2[C@@H]3C[C@H](F)C4=CC(=O)C=C[C@]4(C)[C@@]3(F)[C@@H](O)C[C@@]21C`, the outcome in experiment [1] was inactive. In addition, the max response was 6.89% in experiment [6] and -5% in experiment [3]. In addition, the Potency result in [4], in [5] and in experiment [8] was “inactive” each time.

In the case of `CC(C)(C)CC(C)(C)c1ccc(OCCOCC[N+](C)(C)Cc2ccccc2)cc1`, the Potency in [9] is 6.68 µM (active) and 8.2 µM (active); in experiment [6], 20.6 µM (active); in experiment [8], 1.06 µM (active). In [3], the max response was -27.5%. The Potency result in experiment [4] is “inactive”.

These data come from PubChem BioAssay (NCATS).
